# Measurements: PubChem BioAssay AID1049 (The Scripps Research Institute Molecular Screening Center, 2008)
# The campaign covered roughly 200,000 compounds. About 780 (0.39%) were called active. No stated cut-off is given here; in the data, active means TR-FRET ratio above about 2000; inactive means the rest. For the sample, actives were picked, then their nearest neighbours and some compounds at random.
# Experiment: TR-FRET signal artefacts, primary screen, artefact control for PPARgamma SRC-2 agonist project, biochemical (AID 1049)
# Conditions: TR-FRET artefact counter-screen; at 8 µM; active compounds read high
row,Compound,TR-FRET ratio
1,Cc1nc(-c2ccccc2)sc1-c1nc(-c2ccccc2)ncc1S(=O)(=O)c1ccccc1,1980 (active)
2,O=C(COC(=O)/C=C/c1cccc(Cl)c1)NCCc1ccccc1,1440 (inactive)
3,Brc1ccc(C2CC(c3ccccc3)=Nc3ccccc3N2)cc1 (stereo not drawn),1550 (inactive)
4,CCN(CC)C(=O)C(=O)Nc1cccc(Br)c1,1590 (inactive)
5,COc1cc(C=O)c(Br)cc1OCC(=O)NCc1ccccc1,1530 (inactive)
6,O=C(Nc1cccc(CCc2ccccn2)c1)c1ccc(Cl)cc1,1410 (inactive)
7,COc1ccc2c(Cl)c(-c3nnco3)sc2c1,2130 (active)
8,CCCOc1ccc(N/C=C/C(=O)C(C)(C)C)cc1,1530 (inactive)
9,O=C(NCc1ccco1)c1cc2sccc2n1Cc1ccc(F)cc1,1520 (inactive)
10,Cc1ccc(S(=O)(=O)Nc2nc3ccccc3s2)cc1[N+](=O)[O-],1360 (inactive)
11,CC(C)(C)N(CC#CCC(O)(c1ccccc1)C1CCCC1)CCO (stereo not drawn),1230 (inactive)
12,Cc1cc(C)nc(/N=C2\NC(=O)CC(C(=O)O)N2c2ccc(Cl)cc2Cl)n1 (stereo not drawn),1590 (inactive)
13,Cc1ccc(S(=O)(=O)NC(C(=O)N2CCOCCOCCOCCOCC2)c2ccccc2)cc1 (stereo not drawn),1360 (inactive)
14,COc1cccc(NC(=O)c2ccc3c(SCC(=O)O)c4c(nc3c2)CCCC4)c1,1460 (inactive)
15,Cc1ccccc1-n1nc(C)c2c1N=C1C(Cl)=CC(Cl)=CN1C2c1ccc(C(=O)O)cc1 (stereo not drawn),1440 (inactive)
16,O=C(c1ccncc1)c1ccc([N+](=O)[O-])cc1,1700 (inactive)
17,Cc1ccc(NC(=O)COc2ccc(-n3ccnc3)cc2)cc1Cl,1510 (inactive)
18,Cc1ccc(CNC(=O)COc2ccc3c(c2)CCC3)cc1,1560 (inactive)
19,COc1cc(OC)cc(C(=O)Nc2ccc(S(=O)(=O)Nc3cc(C)on3)cc2)c1,1400 (inactive)
20,CN(Cc1cccc2ncccc12)C(=O)CC1C(=O)NCCN1Cc1ccc(F)cc1 (stereo not drawn),1420 (inactive)
21,COc1cc(SC#N)ccc1N=Cc1c(C)[nH]n(-c2ccc(C)cc2)c1=O,1980 (active)
22,CN(C)c1ccnc(Oc2ccc(F)cc2)c1C#N,1800 (inactive)
23,CCOC(=O)N1CCC(NC(=O)COc2cc(=O)n(C)c3ccccc23)CC1,1480 (inactive)

row,Compound,TR-FRET ratio
1,Cc1cccc(OCc2ccc(C(=O)Nc3ccc(F)cc3)cc2)c1,1560 (inactive)
2,CC(C)NC(=O)CSc1ccccc1C(=O)NCc1ccc2c(c1)OCO2,1420 (inactive)
3,CCOc1ccc(N2C(=O)Nc3ccccc3C2(O)C(=O)NCc2ccco2)cc1 (stereo not drawn),1700 (inactive)
4,CCOC(=O)c1c(NC(=O)CNC2CCCc3ccccc32)sc(C(N)=O)c1C (stereo not drawn),2030 (active)
5,CC(=O)c1ccc(S(=O)(=O)N2CCN(c3nc4c(C)c(C)ccc4cc3C#N)CC2)cc1,2950 (active)
6,O=C(CSc1c2c(nc3ccc(Cl)cc13)CCCC2)NCc1ccco1,2000 (active)
7,Cc1ccc2[nH]c(=O)c(CN(CC3COCCO3)C(=O)Nc3ccccc3C)cc2c1 (stereo not drawn),1560 (inactive)
8,CN(C)S(=O)(=O)c1cccc(NC(=O)COC(=O)/C=C/c2cccs2)c1,1590 (inactive)
9,Cc1cc(OCCN2CCCC2)cc(C(C)C)c1,1530 (inactive)
10,Cc1cc(C)c2nc(N3CCCC3)c(C#N)cc2c1,1740 (inactive)
11,Cc1ccc(CN2CCN(Cc3ccc(OCCO)cc3)CC2CCO)o1 (stereo not drawn),1600 (inactive)
12,CSc1ncccc1C(=O)OCc1ccc(Br)cc1,1680 (inactive)
13,COc1cc2c(cc1OC)C(C(C)C)=NC(C)(C)C2,1430 (inactive)
14,COc1ccc(/C=N/Nc2ncnc3sc4c(c23)CCCC4)cc1O,1360 (inactive)
15,O=C1NC(c2ccccc2)=NC1(Nc1ccccn1)C(F)(F)F (stereo not drawn),1690 (inactive)
16,NC1=NC(=O)C(Cc2cccc(Cl)c2)S1 (stereo not drawn),1490 (inactive)
17,COc1ccc(/C(O)=C2/C(=O)C(=O)N(c3nc(C)c(C)s3)C2c2ccco2)cc1 (stereo not drawn),2180 (active)
18,CCOC(=O)c1ccc[n+](CC(=O)Nc2ccccc2OC(F)F)c1,1350 (inactive)
19,O=C(Nc1c2c(nc3ccccc13)CCCC2)c1ccccc1Br,1590 (inactive)
20,NC(=NC(=O)c1ccccc1)N1CCOCC1,1360 (inactive)
21,N#CC1(NC(=O)COc2ccc3oc4ccccc4c3c2)CCCCC1,1590 (inactive)
22,Cn1c(-c2sccc2OCc2cccc(C(F)(F)F)c2)n[nH]c1=S,1690 (inactive)
23,CCN(CCCNC(=O)CSc1cc(=O)n(C)c2cc(Cl)ccc12)Cc1ccccc1,2600 (active)

row,Compound,TR-FRET ratio
1,COc1ccc(CSc2nc(N3CCOCC3)c3c(c2C#N)CC(C)(C)OC3)cc1,1500 (inactive)
2,CC(C)OCCCNC(=O)c1ccc(C2SCC(=O)N2Cc2ccco2)cc1 (stereo not drawn),1510 (inactive)
3,CCN(C(=O)COc1cccnc1[N+](=O)[O-])C1CCS(=O)(=O)C1 (stereo not drawn),1550 (inactive)
4,COc1ccc(NC(=O)COC(=O)c2ccc(NS(=O)(=O)/C=C/c3ccccc3)cc2)cc1,1720 (inactive)
5,C/C(=N\N1CCN(Cc2ccc(C)cc2)CC1)c1ccco1,1400 (inactive)
6,Cc1n[nH]c(=S)n1/N=C/c1ccc(Br)o1,1670 (inactive)
7,Cc1ccccc1-c1n[nH]c(=S)n1C,1570 (inactive)
8,CCN(CCn1cccn1)Cc1nc(-c2ccc(C(=O)OC)cc2)no1,1990 (active)
9,Cc1cc(=O)n2[nH]c(-c3sccc3-n3c(C)ccc3C)cc2n1,1620 (inactive)
10,Cc1cc(=O)[nH]c(SCC(=O)N2c3ccccc3CC2C)n1 (stereo not drawn),1610 (inactive)
11,N#Cc1c(-c2ccc(Cl)cc2)c2c([nH]c1=S)CCCC2,2030 (active)
12,CCOC(=O)C1(Cc2cccc(OC)c2)CCN(C(C)CC(C)(C)O)CC1 (stereo not drawn),1480 (inactive)
13,O=C(/C=C/c1ccccc1[N+](=O)[O-])OC1CCCCC1=O (stereo not drawn),1570 (inactive)
14,OCC1(CCc2ccccc2)CCN(Cc2ccc3nsnc3c2)CC1,2040 (active)
15,N#Cc1ccc(-c2ccc(Cl)cc2)nc1Oc1ccc(F)cc1,5180 (active)
16,CCN(CC)S(=O)(=O)c1cccc(-c2n[nH]c(=S)n2/N=C/c2ccc(C(=O)OC)cc2)c1,1510 (inactive)
17,O=C(COC(=O)c1c2c(nc3ccccc13)/C(=C\c1cccs1)CCC2)Nc1ccccc1Cl,1590 (inactive)
18,CC1Cc2ccccc2N1C(=O)c1cc2sccc2n1Cc1ccccc1 (stereo not drawn),1970 (active)
19,COC(=O)c1ccc(-c2noc(CN(Cc3ccccn3)CC3CCCO3)n2)cc1 (stereo not drawn),1700 (inactive)
20,Cc1cccc2cc(C#N)c(N3CCCC3)nc12,1510 (inactive)
21,C/C(=N\OCC(=O)Nc1ccc(Br)cc1)c1cccs1,1350 (inactive)
22,Cc1cc(Cl)ccc1OCCCC(=O)NCc1ccccn1,1540 (inactive)
